Data as given in PubChem BioAssay AID602393 (Broad Institute, 2012).
Screen size: about 350,000 compounds; about 7,000 (2%) were called active. Only a selection was taken, and actives are over-represented in it overall. Values without a mark were called inactive. Cut-off read from the data, not from the text of the source: active = activation above about 40%; inconclusive = no clear call, values can overlap the other calls; inactive = below that.

Assay: raisers of Bmi1 knock-in reporter signal – mouse ES cells, Bmi1 luciferase knock-in, single point, esBAF inhibitor project, primary screen (AID 602393);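 note: 0% = median of the plate's neutral control wells and 100% = double that signal; a rise in the Bmi1 reporter signal indicates esBAF inhibition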
Settings: 24 h, at 12.5 µM, hits give high values, 100% = twice the neutral-well signal

Row | SMILES | reporter increase
1 | CCn1c(SCC(=O)Nc2nccs2)nnc1-c1ccncc1 | -8.57%
2 | CCCCN(CC)CCCNC(=O)c1ccc(CSc2nc3ccncc3[nH]2)cc1 | 0.105%
3 | COc1ccc(CNc2ncnc3ccccc23)cc1 | -11.7%
4 | O=C(C[C@@H]1CC[C@@H]2[C@H](COC[C@@H](O)CN2Cc2cc(F)cc(F)c2)O1)NCc1cccc(F)c1 | 4.76%
5 | Cc1ccc(S(=O)(=O)NCC[C@H]2CC[C@@H](NC(=O)C3CCOCC3)[C@@H](CO)O2)cc1 | -2.84%
6 | CC1CC(C)CN(CCCNC(=O)c2csc3c2CCCCC3)C1 (stereo not drawn) | -0.645%
7 | COc1ccccc1-c1ccc2c(c1)O[C@H](CN(C)C(=O)c1cccnc1)[C@@H](C)CN([C@H](C)CO)S2(=O)=O | 0.986%
8 | Cc1ccc(-c2nc(COC(=O)c3c(C)noc3C)cs2)cc1 | 76.6% (active)
9 | COc1ccc(C(=O)CCC(=O)Nc2cccnc2)c(OC)c1 | -1.7%
10 | CC(=O)NC(c1ccccc1)c1nc(-c2cccc(C(C)C)c2)cs1 (stereo not drawn) | -2.45%
11 | O=C(Nc1cc(F)ccc1F)c1ccc2c(=O)n3c(nc2c1)CCC3 | 54.2% (active)
12 | Cc1c(C(=O)NCC2CCCO2)sc2nc(-c3ccccc3)cn12 (stereo not drawn) | 63.8% (active)
13 | Cc1ccccc1S(=O)(=O)NCC[C@@H]1CC[C@H](NC(=O)C2CCCCC2)[C@@H](CO)O1 | 4.09%
14 | COc1cccc(-c2cnc3c(c2)C(=O)N([C@H](C)CO)C[C@H](C)[C@H](CN(C)C(=O)NC(C)C)O3)c1 | -3.06%
15 | C[C@H]1CN([C@@H](C)CO)C(=O)c2cc(C3=CCCC3)cnc2O[C@H]1CN(C)C(=O)Nc1ccc(F)cc1 | -1.8%
16 | C[C@@H]1CN([C@@H](C)CO)C(=O)c2cc(NS(=O)(=O)c3ccccc3)ccc2O[C@H]1CN(C)S(=O)(=O)c1ccc(Cl)cc1 | 11.7%
17 | COc1ccc(NC(=O)Nc2ccc3nsnc3c2)cc1 | 100% (active)
18 | CCOC(=O)C1(Cc2cccc(OC)c2)CCN(C(C)CC(C)(C)O)CC1 (stereo not drawn) | -4.88%
19 | COc1ccccc1-c1noc(CSc2nc(C)cc(=O)[nH]2)n1 | -5.13%
20 | CC(=O)Nc1ccc(NC(=O)CN2CCCC(C)C2)c(Cl)c1 (stereo not drawn) | 49.7% (active)
21 | CC(C)NC(=O)N(C)C[C@H]1Oc2ncc(C#CC3CC3)cc2C(=O)N([C@H](C)CO)C[C@@H]1C | -3.17%
22 | O=C(NC1CCCC1)c1cc(-c2ccccc2)on1 | 18.8%
23 | CCc1c(C)nc2cc(C)[nH]n2c1=O | -4.73%
24 | Cc1nc(-c2ccccc2)sc1-c1nnc(C2CC2)o1 | 76.8% (active)

Row | SMILES | reporter increase
25 | C[C@@H]1CN([C@H](C)CO)C(=O)c2cc(-c3ccncc3)cnc2O[C@H]1CN(C)C | 2.47%
26 | O=C(CN1CCN(c2ccc(O)cc2)CC1)Nc1ccc(-c2ccccc2)cc1 | -6.35%
27 | CC1CCN(C(NC(=O)c2ccco2)C(=O)c2ccccc2)CC1 (stereo not drawn) | -0.711%
28 | O=C(NC1CCCCCC1)C1CCN(C(=O)c2ccc(Cl)cc2)CC1 | 1.61%
29 | Cc1ccc(S(=O)(=O)NCC[C@@H]2CC[C@@H](NC(=O)CCN3CCCCC3)[C@@H](CO)O2)cc1 | -6.37%
30 | Cc1ccccc1C(=O)Nc1ccccc1NC(=O)c1ccccc1C | -2.73%
31 | COc1ccc(C(=O)Nc2cc(C)c(NC(=O)c3ccccc3OC)cn2)cc1 | 34.2%
32 | Cc1noc(C)c1CCC(=O)N1CCCC(CO)(Cc2ccccc2)C1 (stereo not drawn) | 73.8% (active)
33 | COc1ccc(C=C(C#N)C#N)c(CSc2ccccn2)c1 | -8.92%
34 | O=C(Nc1ccc(Cl)c(Cl)c1)c1ccccc1NC(=O)C1CC=CCC1C(=O)O (stereo not drawn) | 92.4% (active)
35 | CCNC(=O)C[C@@H]1CC[C@H](NC(=O)C2CCC2)[C@@H](CO)O1 | 4.25%
36 | O=C(NC1CCCCC1)[C@@H]1[C@@H](CO)[C@@H]2Cn3c(cccc3=O)[C@@H]2N1C(=O)CC1CC1 | 0.341%
37 | CC(=O)N[C@@H]1C=C[C@H](CC(=O)NCC2CCCCC2)O[C@H]1CO | 4.99%
38 | COc1ccc(CNC(=O)c2ccc3oc(C(C)C)nc3c2)cc1 | 47.5% (active)
39 | O=C(Nc1cccc([N+](=O)[O-])c1)Nn1cnnc1 | 9.77%
40 | Cc1ccc(CNC(=O)C(=O)c2cn(CC(=O)N3CCOCC3)c3ccccc23)cc1 | 20.4%
41 | Cc1ccc(S(=O)(=O)N[C@@H]2CC[C@H](CCn3cc(C4(O)CCCC4)nn3)O[C@H]2CO)cc1 | 1.86%
42 | CCOC(=O)c1ccc(-c2ccc(C(=O)Nc3cccnc3)o2)cc1 | 58.2% (active)
43 | O=C(C[C@H]1CC[C@@H](NC(=O)Cc2cccnc2)[C@H](CO)O1)Nc1ccc(-c2ccccc2)cc1 | -2.77%
44 | CCOC(=O)c1c(C)nc(-c2ccccc2)nc1NC(=O)C(C)C | 42.3% (active)
45 | O=C(NN=Cc1ccc2c(c1)CCC2)c1ccccc1O | 59.3% (active)
46 | Cc1ccc(C2=Nc3c(ccc4ccccc34)C(c3ccncc3)=NN2)cc1 | 10%
47 | C[C@H](CO)N1C[C@H](C)[C@@H](CN(C)C(=O)Nc2ccc3c(c2)OCO3)OCCCC[C@H](C)Oc2ccc(NS(=O)(=O)c3cn(C)cn3)cc2C1=O | -2.06%
48 | COc1cc(C=O)c(Br)cc1OCC(=O)NCc1ccccc1 | 0.717%

Row | SMILES | reporter increase
49 | Cc1cccc(NC(=O)c2ccc3ccccc3n2)n1 | 25.2%
50 | C[C@@H]1CN([C@@H](C)CO)C(=O)c2cc(NC(=O)c3ccncc3)ccc2O[C@@H]1CN(C)S(C)(=O)=O | 0.579%
51 | O=C1C(Cc2ccc(O)cc2)NC(=S)N1Cc1ccccc1 (stereo not drawn) | -6.04%
52 | CCOC(=O)C1(C)CCCN(C(=O)c2cccc(Cl)c2)C1 (stereo not drawn) | -1.3%
53 | O=C(Nc1cccc(F)c1)NC1CCCc2ccccc21 (stereo not drawn) | -6.65%
54 | Cc1ccc(C(=O)NC(=S)Nc2ccc(N3CCOCC3)cc2)cc1 | 5.69%
55 | O=C(NNC(=O)c1ccco1)Nc1ccccc1 | 0.317%
56 | O=C(C1CCC1)N1CCCCN2[C@H](CO)[C@H](c3ccc(-c4cccc(F)c4)cc3)[C@H]2C1 | -5.73%
57 | CCn1c(=N)n(CC(=O)c2cccc(OC)c2)c2ccccc21 | 64.8% (active)
58 | CC(NC(=O)COc1cccnc1[N+](=O)[O-])c1ccc(Cl)cc1Cl (stereo not drawn) | 0.51%
59 | CO[C@H]1CN(C)C(=O)c2ccc(NC(=O)c3cccc(F)c3)cc2OC[C@H](C)N(CC2CC2)C[C@@H]1C | 9.27%
60 | Cc1ccc(O)c(NC(=O)c2cc(-c3ccco3)on2)c1 | 69.9% (active)
61 | COc1ccc(C(=O)Nc2ccc3c(c2)OC[C@H](C)N(C(C)=O)C[C@@H](C)[C@H](OC)CN(C)C3=O)cc1 | -0.383%
62 | COc1cccc(N(CC(=O)Nc2cccc(F)c2)S(C)(=O)=O)c1 | -2.9%
63 | CCCN(C)C[C@H]1Oc2ncc(-c3cccnc3)cc2C(=O)N([C@@H](C)CO)C[C@@H]1C | 5.67%
64 | COc1cccc(C(=O)NNS(=O)(=O)c2ccc(F)cc2)c1 | -2.92%
65 | COc1ccccc1CNC(=O)C[C@@H]1C[C@H]2c3cc(NC(=O)CN(C)C)ccc3O[C@H]2[C@@H](CO)O1 | 0.071%
66 | CO[C@H]1CN(C)C(=O)c2ccc(NC(=O)c3cccc(Oc4ccccc4)c3)cc2OC[C@@H](C)NC[C@H]1C | -1.39%
67 | O=C1/C(=C/c2cccs2)CCc2ccccc21 | 56.4% (active)
68 | COc1ccc(CNC(=O)c2cc(=O)c3c(C)cc(C)cc3o2)cc1 | 1.4%
69 | COc1ccc(S(=O)(=O)N(C)C[C@H]2Oc3ccc(NC(=O)Nc4ccccc4)cc3CC(=O)N([C@H](C)CO)C[C@@H]2C)cc1 | -4.23%
70 | O=S(=O)(Nc1ncnc2sccc12)c1cccc(F)c1 | -8.41%
71 | CC(OC(=O)c1cc2ccccc2[nH]1)C(=O)N(C)c1ccccc1 (stereo not drawn) | 7.66%
72 | CCCNC(=O)N(C)C[C@H]1Oc2cc(C#C[C@@H](C)O)ccc2S(=O)(=O)N([C@H](C)CO)C[C@H]1C | -0.613%

Row | SMILES | reporter increase
73 | CCCN(C)C[C@@H]1Oc2ncc(-c3cccc(C(=O)N(C)C)c3)cc2C(=O)N([C@H](C)CO)C[C@@H]1C | -6.02%
74 | COc1ccc(-c2cn3ccc(C)cc3n2)cc1 | -61.7%
75 | O=C(Cc1ccc(F)cc1)N/N=C/c1ccc2c(c1)OCO2 | 52.6% (active)
76 | CCn1nccc1C(=O)Nc1ccc(Cl)c(Cl)c1 | 61.9% (active)
77 | COc1cccc(C(=O)Nc2nnc(S(=O)(=O)N(C)c3ccccc3)s2)c1 | 3.61%
78 | CSc1ncc(C(=O)NCCCc2ccccc2)c(C)n1 | 5.19%
79 | Brc1ccc2nc(-c3ccccc3)c(Cc3ccccc3)n2c1 | 18%
80 | O=C(NCCc1c[nH]c2ccccc12)c1cccc(Br)c1 | 11.6%
81 | Cc1ccc(CC2CC(=O)N(c3ccc4c(c3)OCCO4)C2=O)cc1 (stereo not drawn) | 11.3%
82 | COc1cc2ccccc2cc1C(=O)Nc1ccc(S(=O)(=O)Nc2cc(C)on2)cc1 | 5.76%
83 | COC(=O)C[C@@H]1CC[C@@H]2[C@@H](COc3ccc(NC(=O)C4CCOCC4)cc3C(=O)N2C)O1 | 1.18%
84 | C[C@H]1CN([C@@H](C)CO)C(=O)c2cc(-c3ccccc3F)cnc2O[C@@H]1CN(C)C(=O)C1CCCCC1 | -0.372%
85 | N#Cc1ccc(-c2ccc3c(c2)[C@H]2[C@H](CCN2Cc2ccc4c(c2)OCO4)[C@@H](CO)N3)cc1 | -8.59%
86 | COCCCNc1ccn2nc(-c3ccc(CC(C)C)cc3)cc2n1 | 24.7%
87 | O=C(Nc1ccc(Cl)cc1)N1C[C@@H]2[C@H](c3ccccc31)[C@@H](CO)N2C(=O)c1cccnc1 | 13.8%
88 | O=C(C[C@H]1CC[C@@H](NC(=O)Nc2ccc(C(F)(F)F)cc2)[C@H](CO)O1)NCc1cc(F)cc(F)c1 | 2.19%
89 | CCNC(=O)C[C@@H]1CC[C@H]2[C@@H](COc3ccc(NC(=O)c4ccccc4Cl)cc3C(=O)N2C)O1 | 2.25%
90 | O=C(C[C@H]1CC[C@H](NC(=O)Nc2ccccc2F)[C@@H](CO)O1)NCc1ccccc1 | 0.158%
91 | CC(C)C1CCN(C(=O)C2CCC(=O)N(C3CCCCCC3)C2)CC1 (stereo not drawn) | 55.6% (active)
92 | COc1ccc(Nc2ncnc3sc(C)cc23)cc1 | 66.1% (active)
93 | O=C(c1cccnc1)N1C[C@H]2[C@@H](c3ccccc31)[C@H](CO)N2C(=O)C1CCCCC1 | -4.74%
